Assay results: PubChem BioAssay (Tox21)
Records with an inconclusive call do not appear. Calls of active or inactive are those of the source. Unless noted, calls come from the whole dose curve; as a rule, active = well fitted curve in the direction sought with a large enough effect in the repeat runs; inconclusive = weak or mixed curves; inactive = no such curve, though single readings can be large; an effect the other way counts as inactive or inconclusive.

What was measured:
[1] = qHTS assay to identify small molecule agonists of the RXR signaling pathway - cell viability counter screen (AID 1159529); note: series mostly up to about 77 µM; nearly all actives have a fitted effect of over 50% in size
Outline: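 Luminescence from CellTiter-Glo (30 min, RT) measured viability in the same wells as the beta-lactamase reporter readout. Cells: GeneBLAzer RXR-alpha HEK 293T, 2% charcoal-stripped FBS. Compound exposure 16 hr, 37 C.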

[2] = qHTS assay to identify small molecule antagonists of the retinoid acid receptor (RAR) signaling pathway - cell viability counter screen (AID 1159551); note: nearly all actives have a fitted effect of over 35% in size
Outline: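 Cells (C3RL4) are plated, incubated overnight, dosed with compound in DMSO, then given retinol at 1 uM final. After 6 h at 37 C, CellTiter-Glo is added and luminescence read following 30 min at room temperature.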

[3] = qHTS assay to identify small molecule antagonists of the retinoic acid receptor (RAR) signaling pathway (AID 1159552; note: nearly all actives have a fitted effect of over 50% in size)
Outline: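 Luminescence from a RARE luciferase reporter in C3RL4 cells served as read-out. Cells received compounds together with 1 uM final retinol and incubated 6 hr at 37 C before detection reagent was added for 30 min at room temperature.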

[4] = qHTS assay to identify small molecule agonists of the retinoic acid receptor (RAR) signaling pathway (AID 1159553); note: potency is the fitted concentration of half-maximal effect
Outline: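 Seed C3RL4 reporter cells at 1,000 per well and incubate overnight at 37 C. Add compounds in DMSO, incubate 6 hr. Add luciferase reagent, wait 30 min at room temperature, read luminescence.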

[5] = qHTS assay to identify small molecule antagonists of the estrogen related receptor (ERR) signaling pathway from Tox21 library - cell viability counter screen (AID 1224834); note: nearly all actives have a fitted effect of over 30% in size
Outline: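 ERR cells, 2,000/well; 6 h settle at 37 C/5% CO2; pin-tool compound transfer in DMSO; 17.5 h at 37 C; CellTiter-Fluor, 30 min; fluorescence intensity.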

[6] = target: Luciferin 4-monooxygenase (Photinus pyralis) (UniProt P08659); test: qHTS assay to identify small molecule inhibitors of firefly luciferase (AID 1224835); note: series mostly up to about 120 µM; nearly all actives have a fitted effect of over 25% in size
Outline: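 Inhibition of purified Photinus luciferase is measured by luminescence. Substrate levels (D-luciferin, ATP) sit at their KM values. Each compound is tested in a concentration series.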

[7] = qHTS assay to identify small molecule agonists of the constitutive androstane receptor (CAR) signaling pathway - cell viability counter screen (AID 1224836); note: series mostly up to about 92 µM; nearly all actives have a fitted effect of over 45% in size
Outline: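 Viability read-out: CellTiter-Fluor fluorescence after 23 h compound exposure at 37 C/5% CO2 in double-stable HepG2-CYP2B6-hCAR cells, with PK11195 present at 0.75 uM final; compounds tested in 15-point titration.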

[8] = qHTS assay to identify small molecule antagonists of the constitutive androstane receptor (CAR) signaling pathway - cell viability counter screen (AID 1224837); note: series mostly up to about 92 µM; nearly all actives have a fitted effect of over 45% in size
Outline: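 Viability was measured with CellTiter-Fluor in a HepG2 line carrying stably transfected hCAR and a CYP2B6-2.2kb construct. Cells were exposed for 23 hr at 37 C to 15 compound concentrations with 50 nM CITCO as agonist.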

[9] = target: Nuclear receptor subfamily 1 group I member 3 (Homo sapiens) (UniProt Q14994); test: qHTS assay to identify small molecule agonists of the constitutive androstane receptor (CAR) signaling pathway (AID 1224839); note: nearly all actives have a fitted effect of over 15% in size; note: potency is the fitted concentration of half-maximal effect; for activation: series mostly up to about 92 µM
Outline: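 Luminescence read-out (ONE-Glo, 30 min, room temperature) from double-stable HepG2-CYP2B6-hCAR cells exposed 24 h to 15-point compound series in presence of 0.75 uM PK11195 final.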

[10] = qHTS assay to identify small molecule antagonists of the estrogen related receptor signaling pathway with the pleiotropic PPARgamma coactivator (PGC) from Tox21 10K library - cell viability counter screen (AID 1224840; active = well fitted cell-killing curve with a large enough effect in the repeat runs, not every such curve was filed as active; note: nearly all actives have a fitted effect of over 40% in size)
Outline: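 Multiplexed viability counter screen in the PGC/ERR cell line: cells treated with DMSO-dissolved compounds for 17.5 hours at 37 C, then viability measured as CellTiter-Fluor fluorescence.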

[11] = target: Thyrotropin receptor (Homo sapiens) (UniProt P16473); test: qHTS assay to identify small molecule agonists of the thyroid stimulating hormone receptor (TSHR) signaling pathway (AID 1224843; calls by dose curve; note: nearly all actives have a fitted effect of over 45% in size)
Outline: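 A cell-based cAMP HTRF format was run in TSHR-transfected HEK293 cells, 800 per well. Treatment: 30 min, room temperature. Detection: 1 h with labelled cAMP and anti-cAMP cryptate. Concentration-response over 15 points, three replicates.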

[12] = qHTS assay to identify small molecule antagonists of the estrogen related receptor signaling pathway with the pleiotropic PPARgamma coactivator (PGC) from Tox21 10K library (AID 1224841; call rule not given here; note: series mostly up to about 92 µM; actives are mostly falling curves and most rising ones were filed inactive; nearly all actives have a fitted effect of over 50% in size)
Outline: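 Steps: plate 2,000 PGC/ERR cells per well; incubate 6 h at 37 C with 5% CO2; transfer compounds from DMSO stocks by pin tool; incubate 18 h at 37 C; add One-Glo; measure luminescence 30 min later.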

[13] = qHTS assay to identify small molecule agonists of the estrogen related receptor signaling pathway with the pleiotropic PPARgamma coactivator (PGC) from Tox21 10K library (AID 1224842); note: nearly all actives have a fitted effect of over 15% in size
Outline: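 Luminescence from One-Glo (30 min, room temperature) measured after PGC/ERR cells had 18 h at 37 C with pinned compound (23 nL in DMSO). Cells had been seeded at 2,000 per well and pre-incubated 6 h.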

[14] = target: Nuclear receptor subfamily 1 group I member 3 (Homo sapiens) (UniProt Q14994); test: qHTS assay to identify small molecule antagonists of the constitutive androstane receptor (CAR) signaling pathway (AID 1224838);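 note: HepG2 cells stably expressing hCAR with CYP2B6 luciferase reporter stimulated by CITCO; nearly all actives have a fitted effect of over 40% in size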
Outline: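 Antagonist mode used CITCO at a final 50 nM to activate CAR in human hepatoma HepG2 cells carrying stable hCAR and a 2.2 kb CYP2B6 promoter-luciferase construct. Compounds were tested at 15 concentrations over 24 h, with luminescence as the end point.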
% is set by controls: 0 for no effect and ±100 for the full control effect.

Sequence of Nuclear receptor subfamily 1 group I member 3 (Homo sapiens) (Q14994 whole entry, looked up): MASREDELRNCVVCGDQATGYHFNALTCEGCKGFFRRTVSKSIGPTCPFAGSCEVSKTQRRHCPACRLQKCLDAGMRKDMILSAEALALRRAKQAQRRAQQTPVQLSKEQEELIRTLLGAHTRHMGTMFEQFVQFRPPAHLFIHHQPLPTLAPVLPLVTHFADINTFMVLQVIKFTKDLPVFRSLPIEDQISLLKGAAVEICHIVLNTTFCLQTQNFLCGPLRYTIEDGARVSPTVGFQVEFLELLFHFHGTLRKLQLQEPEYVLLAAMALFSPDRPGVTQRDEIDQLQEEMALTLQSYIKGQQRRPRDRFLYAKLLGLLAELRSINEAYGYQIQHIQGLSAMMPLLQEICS
Sequence of Thyrotropin receptor (Homo sapiens) (P16473 whole entry, looked up): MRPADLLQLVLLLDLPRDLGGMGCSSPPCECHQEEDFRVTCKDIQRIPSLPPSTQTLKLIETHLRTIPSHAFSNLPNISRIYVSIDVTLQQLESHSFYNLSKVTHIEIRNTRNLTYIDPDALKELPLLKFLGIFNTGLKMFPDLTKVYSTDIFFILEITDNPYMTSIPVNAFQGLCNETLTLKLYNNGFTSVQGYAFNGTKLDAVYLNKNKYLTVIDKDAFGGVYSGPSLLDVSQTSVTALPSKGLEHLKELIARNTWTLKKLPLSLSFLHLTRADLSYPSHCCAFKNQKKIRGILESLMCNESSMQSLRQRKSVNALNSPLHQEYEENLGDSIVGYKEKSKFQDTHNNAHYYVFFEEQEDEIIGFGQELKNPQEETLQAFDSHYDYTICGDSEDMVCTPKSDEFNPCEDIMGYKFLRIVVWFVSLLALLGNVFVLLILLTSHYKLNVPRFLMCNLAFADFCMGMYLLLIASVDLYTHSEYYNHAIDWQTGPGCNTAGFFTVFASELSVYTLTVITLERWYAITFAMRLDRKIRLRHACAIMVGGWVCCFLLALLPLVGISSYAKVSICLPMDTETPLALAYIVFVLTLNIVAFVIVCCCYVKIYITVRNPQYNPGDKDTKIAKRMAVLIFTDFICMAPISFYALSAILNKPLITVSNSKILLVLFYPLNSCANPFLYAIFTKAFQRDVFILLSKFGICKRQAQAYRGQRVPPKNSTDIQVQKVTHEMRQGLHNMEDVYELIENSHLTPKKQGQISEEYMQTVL
Sequence of Luciferin 4-monooxygenase (Photinus pyralis) (P08659 whole entry, looked up): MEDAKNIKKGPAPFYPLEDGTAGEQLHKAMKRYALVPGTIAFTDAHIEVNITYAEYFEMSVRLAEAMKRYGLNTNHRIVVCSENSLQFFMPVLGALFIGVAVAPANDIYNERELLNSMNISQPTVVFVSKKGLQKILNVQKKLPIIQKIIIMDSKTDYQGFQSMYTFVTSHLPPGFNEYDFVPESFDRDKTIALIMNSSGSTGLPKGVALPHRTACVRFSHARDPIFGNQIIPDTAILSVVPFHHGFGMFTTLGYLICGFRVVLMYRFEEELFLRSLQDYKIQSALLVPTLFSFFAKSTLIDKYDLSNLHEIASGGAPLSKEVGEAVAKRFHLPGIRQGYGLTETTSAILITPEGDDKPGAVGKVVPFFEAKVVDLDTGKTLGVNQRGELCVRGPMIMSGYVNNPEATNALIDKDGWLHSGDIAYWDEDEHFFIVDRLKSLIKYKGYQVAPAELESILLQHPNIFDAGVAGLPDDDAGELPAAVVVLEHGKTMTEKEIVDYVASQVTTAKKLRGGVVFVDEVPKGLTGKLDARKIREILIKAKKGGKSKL

CC(=O)OCCc1ccccc1
inactive: Potency [1] | Potency [2] | Potency [3] | Potency [4] | Potency [5] | Potency [6] | Potency [7] | Potency [8] | Potency [9] | Potency [10] | Potency [11]

Cc1ccc(C)o1
inactive: Potency [1] | Potency [2] | Potency [3] | Potency [4] | Potency [5] | Potency [6] | Potency [7] | Potency [8] | Potency [9] | Potency [10] | Potency [12] | Potency [13] | Potency [11]

CCCCCOC(=O)COc1cc(N2C(=O)C3=C(CCCC3)C2=O)c(F)cc1Cl
inactive: Potency [1] | Potency [2] | Potency [3] | Potency [4] | Potency [5] | Potency [6] | Potency [7] | Potency [8] | Potency [10] | Potency [11]

O=C(O)c1cn(C2CC2)c2cc(Cl)c(F)cc2c1=O
inactive: Potency [1] | Potency [2] | Potency [3] | Potency [4] | Potency [5] | Potency [6] | Potency [7] | Potency [8] | Potency [9] | Potency [10] | Potency [11]

CC1=CC(=O)/C(=C(/C)O)C(=O)O1
inactive: Potency [1] | Potency [2] | Potency [3] | Potency [4] | Potency [5] | Potency [6] | Potency [7] | Potency [8] | Potency [9] | Potency [10] | Potency [11]

NC1CCN(c2nc3c(cc2F)c(=O)c(C(=O)O)cn3-c2ccc(F)cc2F)C1 (stereo unspecified)
inactive: Potency [1] | Potency [2] | Potency [3] | Potency [4] | Potency [5] | Potency [6] | Potency [7] | Potency [8] | Potency [14] | Potency [10] | Potency [11]

CC(=O)Nc1ccc(/C=N/NC(N)=S)cc1
inactive: Potency [1] | Potency [2] | Potency [3] | Potency [4] | Potency [5] | Potency [6] | Potency [7] | Potency [8] | Potency [9] | Potency [10] | Potency [11]

Oc1ccc(O)c2c(O)cccc12
inactive: Potency [1] | Potency [2] | Potency [3] | Potency [4] | Potency [5] | Potency [6] | Potency [7] | Potency [8] | Potency [14] | Potency [10] | Potency [12] | Potency [13] | Potency [11]

NC(=S)N/N=C/c1cccnc1
inactive: Potency [1] | Potency [2] | Potency [3] | Potency [4] | Potency [5] | Potency [6] | Potency [7] | Potency [8] | Potency [10] | Potency [12] | Potency [13]

Oc1ccc2c(c1)OCO2
inactive: Potency [1] | Potency [2] | Potency [3] | Potency [4] | Potency [5] | Potency [6] | Potency [7] | Potency [8] | Potency [10] | Potency [11]

O=C(C(=O)c1ccc(Br)cc1)c1ccc(Br)cc1
inactive: activity change, negative = cytotoxicity [1] 5.23% [at 15.8 µM] | activity change, negative = cytotoxicity [2] 1.34% [at 19 µM] | activity, negative = inhibition [3] 45.5% [at 19 µM] | Potency [4] | viability change, negative = cytotoxic [5] -1.64% [at 19 µM] | activity change, negative = inhibition [6] 1.95% [at 23.6 µM] | viability change, negative = cytotoxic [7] 3.05% [at 19 µM] | activity change, negative = cytotoxicity [8] -2.27% [at 19 µM] | activation [9] 2.8% [at 19 µM] | viability change, negative = cytotoxic [10] 3.02% [at 19 µM] | activation [13] 2.38% [at 19 µM] | activation [11] 3.26% [at 19 µM]

O=C(CCN1CCN2CCCC2C1)N1c2ccccc2Sc2ccc(Cl)cc21 (stereo unspecified)
inactive: activity change, negative = cytotoxicity [1] -22.2% [at 15.8 µM] | activity change, negative = cytotoxicity [2] -0.0558% [at 19 µM] | activity, negative = inhibition [3] -11.3% [at 19 µM] | Potency [4] | viability change, negative = cytotoxic [5] -8.93% [at 19 µM] | activity change, negative = inhibition [6] -1.42% [at 23.6 µM] | viability change, negative = cytotoxic [7] -17% [at 19 µM] | activity change, negative = cytotoxicity [8] -18.2% [at 19 µM] | viability change, negative = cytotoxic [10] -1.3% [at 19 µM] | activity, negative = inhibition [12] -25.1% [at 19 µM] | activation [13] -6.92% [at 19 µM] | activation [11] -2.43% [at 19 µM]

O=S1(=O)c2cccc3cccc(c23)N1CCCN1CCN(c2ccc(F)cc2)CC1
inactive: Potency [1] | Potency [2] | Potency [3] | Potency [4] | Potency [5] | Potency [6] | Potency [7] | Potency [8] | Potency [10] | Potency [12] | Potency [13] | Potency [11]

CCCCCCCCCCCCCCCBr
inactive: Potency [1] | Potency [2] | Potency [3] | Potency [4] | Potency [5] | Potency [6] | Potency [7] | Potency [8] | Potency [10] | Potency [11]

O=C(O)COC(=O)Cc1ccccc1Nc1c(Cl)cccc1Cl
inactive: Potency [1] | Potency [2] | Potency [3] | Potency [4] | Potency [5] | Potency [6] | Potency [7] | Potency [8] | Potency [10] | Potency [12] | Potency [13] | Potency [11]

CCCCCCCCN(C)C
inactive: Potency [1] | Potency [2] | Potency [3] | Potency [4] | Potency [5] | Potency [6] | Potency [7] | Potency [8] | Potency [10] | Potency [12] | Potency [13] | Potency [11]

SC1CCCC1
inactive: Potency [1] | Potency [2] | Potency [3] | Potency [4] | Potency [5] | Potency [6] | Potency [7] | Potency [8] | Potency [10] | Potency [11]

Cc1occc1S
inactive: Potency [1] | Potency [2] | Potency [4] | Potency [5] | Potency [6] | Potency [7] | Potency [8] | Potency [9] | Potency [12] | Potency [13] | Potency [11]

c1ccc(OCc2ccc(CCCN3CCOCC3)cc2)cc1
inactive: Potency [1] | Potency [2] | Potency [3] | Potency [7] | Potency [8] | Potency [14] | Potency [12] | Potency [13] | Potency [11]
active: Potency [4] 13.3 µM | Potency [9] 29.8 µM

O=C(O)c1cccc(N(Cc2cccnc2)c2ccc(OC(F)F)c(OC(F)F)c2)c1
inactive: Potency [1] | Potency [2] | Potency [3] | Potency [4] | Potency [6] | Potency [7] | Potency [8] | Potency [9] | Potency [12] | Potency [13]

CC/C(=C\C(=N/O)C(N)=O)C(C)[N+](=O)[O-] (stereo unspecified)
inactive: Potency [1] | Potency [2] | Potency [3] | Potency [5] | Potency [6] | Potency [7] | Potency [8] | Potency [9] | Potency [10] | Potency [12] | Potency [13] | Potency [11]

NC[C@H]1O[C@H](O[C@H]2[C@H](O)[C@@H](O[C@H]3O[C@H](CO)[C@@H](O)[C@H](N)[C@H]3O)[C@H](N)C[C@@H]2N)[C@H](O)[C@@H](O)[C@@H]1O
inactive: activity change, negative = cytotoxicity [1] -2.14% [at 6.97 µM] | activity change, negative = cytotoxicity [2] -0.107% [at 8.39 µM] | activity, negative = inhibition [3] 7.6% [at 8.39 µM] | viability change, negative = cytotoxic [5] -5.48% [at 8.39 µM] | activity change, negative = inhibition [6] 8.02% [at 10.5 µM] | viability change, negative = cytotoxic [7] -3.02% [at 8.39 µM] | activity change, negative = cytotoxicity [8] 2.42% [at 8.39 µM] | viability change, negative = cytotoxic [10] 5.71% [at 8.39 µM] | activation [13] 1.17% [at 8.39 µM] | activation [11] -0.345% [at 8.39 µM]
